This is an account of results in PubChem BioAssay AID1509 (The Scripps Research Institute Molecular Screening Center, 2009).

Each structure is given as a SMILES string. Out of some 220,000 compounds screened, about 770 (0.35%) were called active. This is one part of a sample in which actives are shown more often than they occur. Unmarked numbers belong to inactive results. No stated cut-off is given here; in the data, active means activation above about 11%; inactive means the rest.

In this experiment the target is Sphingosine 1-phosphate receptor 4 (Homo sapiens) (UniProt O95977). In words: activators of human S1P4 receptor – cell-based, primary screen (AID 1509).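 Further: 0% = DMSO vehicle and 100% = reference agonist.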 The following applies: S1P4-expressing cell line, agonist reporter assay; at 4.98 µM; active compounds read high. A general note: Reporter assays use an easily measured gene product as a stand-in for the process of interest.
Sequence of Sphingosine 1-phosphate receptor 4 (Homo sapiens) (O95977 whole entry, looked up): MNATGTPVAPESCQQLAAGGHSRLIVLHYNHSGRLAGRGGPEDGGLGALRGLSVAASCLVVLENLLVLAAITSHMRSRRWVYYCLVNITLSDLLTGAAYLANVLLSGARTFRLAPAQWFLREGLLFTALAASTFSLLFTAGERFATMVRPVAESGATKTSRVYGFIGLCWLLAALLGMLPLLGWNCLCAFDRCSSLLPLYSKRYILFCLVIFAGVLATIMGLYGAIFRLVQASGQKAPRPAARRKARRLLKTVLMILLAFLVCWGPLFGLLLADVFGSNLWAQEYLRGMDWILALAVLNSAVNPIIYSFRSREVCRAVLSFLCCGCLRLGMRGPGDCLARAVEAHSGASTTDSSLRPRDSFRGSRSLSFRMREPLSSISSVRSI
As to `O=C1C(Cc2ccc(O)cc2)NC(=S)N1Cc1ccccc1` (stereo unspecified), the activation is 0.05%.

On to `NC(=O)COC(=O)c1sc2cc(F)ccc2c1Cl`, for which the activation is 0.19%.

`CCOc1ccc(/C(O)=C2\C(=O)C(=O)N(c3ccc(OC)cc3)C2c2ccccc2[N+](=O)[O-])cc1` (stereo unspecified): the activation is 0.81%.

Turning to `COc1ccc(S(=O)(=O)N2CCN(C(=O)c3cc(C)oc3C)CC2)cc1`, the activation was 0.82%.

For `Cc1ccc(NC(=O)Nc2ccccc2)c(Br)c1`, the activation was 19.4% (active).

Consider `CCOC(=O)COc1nc(C)cc(C(F)(F)F)c1C#N`, for which the activation is -0.16%.

In the case of `CC(C)C(c1nnnn1C(C)(C)C)N1CCN(Cc2cccnc2)CC1` (stereo unspecified), the activation is 12.3% (active).

Regarding `Cc1cc(C)nc(N(C#N)CC(=O)Nc2ccccc2)n1`, the activation was 14.7% (active).

For `Cc1cc(C)cc(Oc2nc3c(C)cccn3c(=O)c2/C=C(\C#N)C(=O)NC2CCS(=O)(=O)C2)c1` (stereo unspecified), the activation is 2.53%.

For the compound `COc1ccccc1CNC(=O)c1cc(=O)c2ccccc2o1`, the activation is 0.7%.

In the case of `CC(=O)c1c(N2CCN(c3ccc(F)cc3)CC2)nc(=S)n(-c2ccccc2)c1C`, the activation was 0.51%.

As to `CCN(CC)S(=O)(=O)c1cccc(-c2n[nH]c(=S)n2/N=C/c2ccc(C(=O)OC)cc2)c1`, the activation was 0.89%.

Regarding `O=C(COC(=O)c1ccccc1F)Nc1cc(S(=O)(=O)N2CCOCC2)ccc1N1CCCC1`, the activation is -0.01%.

As for `CCC(C)NC(=O)C1c2ccccc2Oc2ccccc21` (stereo unspecified), the activation was 15.7% (active).

With `COc1ccc(C2CC(c3cccs3)=NN2C(=O)CSc2nncs2)cc1OC` (stereo unspecified), the activation was 0.18%.

Consider `Cc1ccc(N2C(=O)C(Cc3ccccc3)NC2=S)cc1` (stereo unspecified), for which the activation was -4.7%.

Regarding `COC(=O)C1=C(C)N(C)C(=O)NC1c1ccc([N+](=O)[O-])o1` (stereo unspecified), the activation is 0.41%.

Take `N/C(=N\OC(=O)c1ccc([N+](=O)[O-])cc1)c1ccccn1`: the activation is -0.02%.

With `O=C(NNC(=O)C1C2CCC(C2)C1C(=O)O)c1ccc(Cl)cc1` (stereo unspecified), the activation is 1.68%.

Take `O=C(CN1CCN(S(=O)(=O)c2ccc(Cl)s2)CC1)NCc1ccc(Cl)cc1`: the activation is 0.73%.

In the case of `O=C(Nc1ccc(NC(=O)c2ccco2)c(Cl)c1)c1cccc([N+](=O)[O-])c1`, the activation was 1.27%.

Turning to `COc1cccc(CN(C)CC(=O)Nc2ccccc2C(=O)Nc2ccccc2)c1`, the activation is 0.57%.

Turning to `C=CCNC(=O)c1ccccc1NC(=O)c1ccc(Cl)c(S(=O)(=O)Nc2cccc(C)c2C)c1`, the activation is 2.53%.

For `CCn1c(CNC(=O)c2ccc(OC)c(OC)c2)nnc1SCC(=O)Nc1ccccc1`, the activation is 21.5% (active).

As for `CNC(=O)c1[nH]cnc1C(=O)N[C@@H](CC(C)C)C(=O)OCc1ccccc1`, the activation was 30.9% (active).

Consider `CCc1ccc(NC(=O)N[C@H](C(=O)O)C(C)CC)cc1` (stereo partly specified), for which the activation was -0.3%.

`C=CCOc1c(CNn2cn[nH]c2=S)cccc1OC`: the activation is 0.93%.

In the case of `Cc1cc(C(=O)COC(=O)C2CC2)c(C)n1-c1ccc(F)cc1`, the activation is 1.5%.

Take `CCn1c(CNC(=O)c2ccco2)nnc1SCC(=O)Nc1cccc(F)c1`: the activation was 1.91%.

For the compound `C=CCn1c(SCn2nnc3ccccc3c2=O)nnc1-c1ccc(Cl)cc1`, the activation is 19% (active).

For `COc1ccc(C2=NN(c3ccccc3)C(c3cccs3)C2)cc1` (stereo unspecified), the activation was 1.42%.

For `CCC1=NN2C(=N)/C(=C/c3cc(C)n(-c4ccccc4)c3C)C(=O)N=C2S1`, the activation is -0.01%.

In the case of `c1ccc2c(c1)OCCOCCOCCO2`, the activation is 0.22%.

On to `CCOc1ccc(-c2nnc(-c3ccco3)o2)cc1`, for which the activation was 13.2% (active).

In the case of `O=C(OCc1ccc([N+](=O)[O-])cc1)c1ccccn1`, the activation was -1.16%.

In the case of `N/C(=N\OC(=O)Cc1ccc([N+](=O)[O-])cc1)c1ccccn1`, the activation was 15.5% (active).

As for `COc1ccccc1C(c1nnnn1C(C)(C)C)N1CCN(Cc2ccccc2)CC1` (stereo unspecified), the activation is -1.97%.

On to `FC(F)(F)c1ccnc(Oc2ccc(C3=NCCS3)cc2)c1`, for which the activation is -0.27%.

With `O=C1C=C(c2ccc(Cl)cc2)C(=O)N1Nc1ccccc1`, the activation is -3.55%.

For `NC(=O)c1ccc(-c2csnn2)cc1`, the activation was -0.31%.

For the compound `Cc1cc(C)c(C#N)c(SCC(=O)NN2CC(=O)N(c3ccccc3F)CC2=O)n1`, the activation is 55.1% (active).

On to `COc1ccccc1N1N=C(c2cccs2)CC1c1ccccc1` (stereo unspecified), for which the activation is 7.12%.

Regarding `CC(=O)OC(C(=O)NC1CCCCC1)c1ccccc1` (stereo unspecified), the activation is 0.59%.

For the compound `Cc1cc(C)c(C#N)c(SCC(=O)Nc2ccccc2)n1`, the activation was 2.39%.

For `Cc1cc(NC(=O)c2cc(-c3cccs3)on2)nn1Cc1ccc(Cl)cc1`, the activation was 13.1% (active).

Regarding `Cc1ccc(N/C(N)=N/c2nc(C(F)(F)F)cc(C(F)(F)F)n2)cc1`, the activation is 2.06%.

On to `Cc1cc2c(cc1C)N(Cc1ccccc1)C1=NCCCN12`, for which the activation is -0.25%.

Regarding `CCOC(=O)/C(C#N)=C/c1ccc(OCC(=O)Nc2ccccc2)c(OC)c1`, the activation is -0.12%.

With `CCc1ccc(/C=N/NC(=O)c2ccc(OC3CCCC3)cc2)s1`, the activation is 0.66%.

On to `Cc1cc(NC(=O)CSc2nnc(Nc3ccccc3F)s2)no1`, for which the activation was 0.31%.

For `O=C(COC(=O)c1ccco1)NCc1ccc(Cl)cc1`, the activation is 0.62%.

For the compound `CCOc1cc(N2CCOCC2)c(OCC)cc1NC(=O)C1=NN(c2cccc(C)c2)C(=O)CC1`, the activation was 0.94%.

On to `Cc1noc(C)c1COC(=O)c1cc2ccccc2cc1O`, for which the activation was -2.59%.

Turning to `Cc1cc2c(C)nc(N/N=C/c3ccccc3)nc2o1`, the activation was -1.39%.

For `CC(C)(C)c1ccc(/C=C2\Oc3c(ccc(O)c3CN3CCN(CCO)CC3)C2=O)cc1`, the activation is 0.44%.

For the compound `Cc1ccc(Cn2ccc(NC(=O)c3cc(C(C)C)on3)n2)cc1`, the activation was -0.1%.

Regarding `COc1ccc(CCn2c(NN=C3CCCC3)nc3c2c(=O)[nH]c(=O)n3C)cc1`, the activation is -1.13%.

Take `CC(C)(C)OC(=O)N1CCC(NC(=O)c2[nH]cnc2C(=O)N[C@@H](Cc2ccccc2)C(=O)OCc2ccccc2)CC1`: the activation is 0.67%.

For `Cc1cc(CNC(=O)c2cccc([N+](=O)[O-])c2)c2ccccc2n1`, the activation was 1.06%.

`Cc1ccsc1/C=N/n1c(=S)[nH]nc(C)c1=O`: the activation was 3.22%.

For `COc1ccc(C(C(=O)NC(C)(C)C)N(C(=O)Cn2nnc3ccccc32)c2ccc(C(C)=O)cc2)cc1O` (stereo unspecified), the activation is 0.1%.
